# Assay results taken from PubChem BioAssay (EPA / NIEHS).
# Where “and” joins values, the source holds several entries; their conditions need not be identical. Equal entries are not always repeated. Results filed as inconclusive are left out. The source holds several records for some structures; these can differ, active in one and inactive in another. Calls of active or inactive are those of the source. The calls were made as follows: active = hit-call score of the fitted dose curve at least 0.9, where 1 is the maximum; inconclusive = response in the unintended direction; inactive = score below 0.9.
# Target: Nuclear receptor subfamily 4 group A member 2 (Homo sapiens) (UniProt P43354)
# Sequence (P43354 whole entry, looked up): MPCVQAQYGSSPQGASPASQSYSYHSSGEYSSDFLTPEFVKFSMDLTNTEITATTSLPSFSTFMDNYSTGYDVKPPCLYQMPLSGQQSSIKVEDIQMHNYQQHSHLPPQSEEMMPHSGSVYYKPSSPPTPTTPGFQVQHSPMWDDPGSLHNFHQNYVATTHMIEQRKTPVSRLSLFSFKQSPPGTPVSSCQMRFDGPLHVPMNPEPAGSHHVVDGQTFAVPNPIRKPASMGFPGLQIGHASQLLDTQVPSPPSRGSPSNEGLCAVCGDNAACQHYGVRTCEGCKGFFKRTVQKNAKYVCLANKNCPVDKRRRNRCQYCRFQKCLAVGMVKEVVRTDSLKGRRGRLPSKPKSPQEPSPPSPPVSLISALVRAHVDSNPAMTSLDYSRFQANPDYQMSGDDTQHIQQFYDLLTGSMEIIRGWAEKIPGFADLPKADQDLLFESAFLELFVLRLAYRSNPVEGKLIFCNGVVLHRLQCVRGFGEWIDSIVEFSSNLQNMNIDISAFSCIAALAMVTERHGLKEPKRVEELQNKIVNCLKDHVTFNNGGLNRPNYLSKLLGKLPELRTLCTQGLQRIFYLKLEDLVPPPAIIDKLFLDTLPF
# Experiment: ATG_NURR1_TRANS: Attagene TRANS-FACTORIAL HepG2 Assay for human Nuclear Receptor Related Protein 1 (NURR1) (AID 2282985)
# Settings: HepG2 Attagene TRANS reporter, mRNA readout
# Protocol: ATG_TRANS is a cell-based, multiplexed-readout assay that uses HepG2, a human liver cell line, with measurements taken at 24 hours after chemical dosing in a 24-well plate.ATG_NURR1_TRANS is one of 30 assay component(s) measured or calculated from the ATG_TRANS assay. It is designed to make measurements of mRNA induction, a form of inducible reporter, as detected with fluorescence intensity signals by Reverse transcription polymerase chain reaction (RT-PCR) and Capillary electrophoresis technology.Data from the assay component ATG_NURR1_TRANS was analyzed into 1 assay endpoint. This assay endpoint, ATG_NURR1_TRANS, was analyzed in the positive analysis fitting direction relative to DMSO as the negative control and baseline of activity. Using a type of inducible reporter, measures of mRNA for gain-of-signal activity can be used to understand the reporter gene at the transcription factor-level as they relate to the gene NR4A2. Furthermore, this assay endpoint can be referred to as a primary readout, because this assay has produced multiple assay endpoints where this one serves a reporter gene function. To generalize the intended target to other relatable targets, this assay endpoint is annotated to the nuclear receptor intended target family, where the subfamily is orphan.
# Human liver HepG2 cells are transiently transfected with multiple reporter transcription units (MRTUs) in 6-well plates using FuGene 6 reagent (Roche; 3 ml FuGene/1 mg DNA). The MRTU constructs are regulated by a cis-regulating element (promoter). […] A major difference between the CIS and TRANS system is that in CIS activities of endogenous TFs are measured, whereas the TRANS assay evaluates changes in activities of exogenous, chimeric NR-Gal4 proteins. […] At the end of 24 hour incubation, total RNA was isolated using TriZol reagent (Invitrogen). The isolated RNA is then reverse-transcribed using oligo(dT) primer and Mo-MLV reverse transcriptase (Invitrogen) with DNAse I (Ambion) treatment for 30 min. The one-tenth of the produced cDNA was amplified by PCR using Taq DNA polymerase (Invitrogen) and two reporter sequence-specific primers. The PCR products were fluorescently labeled by primer extension with 6-arboxyfluorescein (6-FAM) 5'-labeled reporter sequence-specific primer (2 min at 95 C, 20 s at 68 C and 10 min at 72 C) and these products were digested with 5U of HpaI (New England Biolabs) for 2h at 37 C. The fragments were purified using Qiaquick PCR columns (Qiagen), analyzed on an ABI 3130xL genetic analyzer (Applied Biosystems) with peak positions identified by using a set of X-rhodamine (ROX)-labeled MapMarker1000 molecular weight standards (BioVentures). The raw capillary electrophoresis data was processed using Attagraph software (Attagene).
SMILES,outcome,AC50
C[C@@H](Oc1ccc(CNC(=O)c2cccnc2Oc2ccc3c(c2)OCO3)c(F)c1)C(=O)O,inactive,
Cc1ncc([C@@H](CCCCCCc2ccc3c(n2)NCCC3)CC(=O)O)cn1,inactive,
CCc1ccc(O)c(C(C)(C)C)c1,,53.4 µM (active)
O=C(N[C@H](CO)[C@H](O)c1ccc([N+](=O)[O-])cc1)C(Cl)Cl,inactive,
CCCCCCOC(=O)CC(CC(=O)OCCCCCC)(OC(=O)CCC)C(=O)OCCCCCC,inactive,
O=S(=O)(O)c1ccc(N=Nc2c(O)ccc3cc(S(=O)(=O)O)ccc23)cc1,inactive,
FC(F)(F)C(F)(F)C(F)(F)C(F)(F)C(F)(F)C(F)(F)I,inactive,
C[C@]12C=CC(=O)C=C1CC[C@H]1[C@@H]3C[C@@H](O)[C@](O)(C(=O)CO)[C@@]3(C)C[C@H](O)[C@@]12F,inactive,
Cc1ccc(S(=O)(=O)NC(=O)NN2CCCCCC2)cc1,inactive,
CNC(C)=O,inactive,
OCc1c[nH]c2ccccc12,inactive,18.8 µM (active) and 14.4 µM (active)
NC(=O)NN=Cc1ccc([N+](=O)[O-])o1,inactive,
O=C(O)CO,,27.3 µM (active)
C[Si](C)(C)C(F)(F)C(F)(F)C(F)(F)F,inactive,
CCCC(CCC)C(=O)O,inactive,
CCn1nc(C)c2c1C(=O)NCC(c1ccc(O)cc1)=N2,inactive,
OC(Cn1cncn1)(Cn1cncn1)c1ccc(F)cc1F,inactive,
FC(F)=C(F)C(F)(F)C(F)(F)C(F)(F)C(F)(F)C(F)(F)C(F)(F)F,inactive,
O=C(NO)C1(NS(=O)(=O)c2ccc(Oc3ccc(F)cc3)cc2)CCOCC1,inactive,

SMILES,outcome,AC50
CC(C)CCCCCCOC(=O)C1CCCCC1C(=O)OCCCCCCC(C)C (stereo not given),inactive,
CC(C)C(=O)Nc1ccc([N+](=O)[O-])c(C(F)(F)F)c1,,43.5 µM (active)
c1ccc(C(O[C@@H]2CCCN(CCc3ccc4c(c3)OCO4)C2)c2ccccc2)cc1,inactive,
CCCCCCCCCC,inactive,
CCCCCCCCCCCCCCCCOS(=O)(=O)O,inactive,
Cc1cccc(O)c1C,inactive,
Cn1cc[nH]c1=S,inactive,
CCCCCCCC/C=C\CCCCCCCC(=O)OC[C@@H](O)[C@H]1OC[C@H](O)[C@H]1O,inactive,
CCCc1ccccc1,inactive,
Cc1nccn1-c1ccc(Sc2cccc(C3(C(N)=O)CCOCC3)c2)cc1,,14.3 µM (active)
NCC(F)(F)C(F)(F)C(F)(F)C(F)(F)F,inactive,
O=S(=O)(O)CCC(F)(F)C(F)(F)C(F)(F)C(F)(F)C(F)(F)C(F)(F)F,inactive,
CCCCCCCCN(C)C,inactive,
O=C(O)c1cccc(C[C@@H]2COc3ccc(OCc4nc5cc(F)ccc5s4)cc3[C@@H]2O)c1,inactive,
O=c1[nH]cnc2c1ncn2[C@H]1CC[C@@H](CO)O1,inactive,
CCCCOC(=O)c1ccccc1,inactive,
Cn1c(=O)c2[nH]cnc2n(C)c1=O,inactive,
NC(N)=O,inactive,
OCc1ccccc1,inactive,14.2 µM (active)
